ssDAF12 agonist – S. stercoralis DAF-12 nuclear receptor activators, primary screen, cell-based, luminescence, HEK293, GRIP1 co-expression, lit1-tk-luc; HEK293 ssDAF-12/GRIP1 lit1-tk-luc reporter; % of 3 µM dafachronic acid response; Nuclear hormone receptor DAF-12 (Strongyloides stercoralis); activation, % at 6.8 µM; 370,000 compounds, 1% hits;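 active = activation above the mean over all tested compounds plus 3 SD, cut at about 0.9% in these data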;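 also: 0% = DMSO-only wells and 100% = 3 µM delta7-dafachronic acid wells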
DAX1 inh-1 – DAX1 (NR0B1) inhibitors on StAR promoter, primary screen, cell-based, luminescence, SF-1 (NR5A1), full-length DAX-1; inhibition, % at 6.8 µM; AID 652010, 2013; 370,000 compounds, 1.1% hits; HEK293T StAR-luciferase reporter, SF-1/DAX-1 repression relief;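 active = inhibition above the mean over all tested compounds plus 3 SD, cut at about 3.6% in these data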;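 also: 0% = DAX-1 cells with DMSO and 100% = cells lacking DAX-1 with DMSO; higher inhibition means more luminescence from relief of DAX-1 repression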
AHR activator – AHR activators, primary screen, cell-based, luminescence, luciferase reporter, human | Aryl hydrocarbon receptor (Homo sapiens), P35869 | AHR-responsive luciferase reporter cells | activation, % at 5 µM | 320,000 compounds, 2.5% hits | AID 2796, 2010; in the data active = activation above about 47%;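 also: 0% = vehicle wells and 100% = reference agonist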
Target sequence (P35869 whole entry, looked up): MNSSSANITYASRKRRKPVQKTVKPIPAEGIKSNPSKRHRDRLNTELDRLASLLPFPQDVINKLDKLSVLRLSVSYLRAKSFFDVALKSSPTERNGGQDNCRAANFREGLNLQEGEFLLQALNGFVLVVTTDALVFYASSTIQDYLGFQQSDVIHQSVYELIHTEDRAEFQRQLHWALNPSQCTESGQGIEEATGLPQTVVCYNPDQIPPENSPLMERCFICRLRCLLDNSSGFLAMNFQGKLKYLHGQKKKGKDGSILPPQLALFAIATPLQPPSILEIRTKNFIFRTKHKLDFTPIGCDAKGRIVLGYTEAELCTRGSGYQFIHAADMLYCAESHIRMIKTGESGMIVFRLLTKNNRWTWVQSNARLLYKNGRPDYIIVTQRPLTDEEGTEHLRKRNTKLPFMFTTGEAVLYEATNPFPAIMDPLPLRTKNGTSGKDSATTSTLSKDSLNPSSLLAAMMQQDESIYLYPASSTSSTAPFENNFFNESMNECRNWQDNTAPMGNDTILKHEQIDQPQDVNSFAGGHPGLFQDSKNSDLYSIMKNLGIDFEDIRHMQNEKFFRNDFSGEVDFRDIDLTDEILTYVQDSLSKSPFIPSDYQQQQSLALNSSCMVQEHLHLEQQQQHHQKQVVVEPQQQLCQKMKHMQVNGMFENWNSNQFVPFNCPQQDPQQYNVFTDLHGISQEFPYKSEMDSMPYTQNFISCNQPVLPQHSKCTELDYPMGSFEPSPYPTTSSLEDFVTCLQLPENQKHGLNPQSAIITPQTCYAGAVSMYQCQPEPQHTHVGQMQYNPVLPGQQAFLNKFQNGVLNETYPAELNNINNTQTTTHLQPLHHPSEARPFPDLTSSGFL
hgDAF-12 ag – H. glycines DAF-12 receptor agonists, primary screen, cell-based, luminescence, HEK293, GAL4 fusion, UAS-luciferase; AID 687014, 2013; 370,000 compounds, 1.8% hits; activation, % at 6.8 µM; Nuclear hormone receptor DAF-12 (Heterodera glycines), GAL4 fusion; HEK293 GAL4-hgDAF12 UAS-luciferase reporter, agonist luminescence; normalized to butyrate control;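 active = activation above a cutoff set at the mean of all screened compounds plus 3 SD, cut at about 10% in these data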;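 also: 0% = DMSO wells and 100% = sodium butyrate wells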
DAX1 inh-2 – DAX1 (NR0B1) inhibitors, primary screen, cell-based, HEK293, Gal4-DAX1, luciferase luminescence. Nuclear receptor subfamily 0 group B member 1 (Homo sapiens), P51843. HEK293 Gal4-DAX1 luciferase reporter. inhibition, % at 6.75 µM. 340,000 compounds, 0.99% hits. AID 504766, 2011;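 active = inhibition above the mean over all tested compounds plus 3 SD, cut at about 4.2% in these data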;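 also: 0% = DAX1-transfected cells with DMSO and 100% = empty-vector control cells with DMSO; inhibition shows as a rise in luminescence from relieved DAX1 repression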
hcDAF12 agonist – H. contortus DAF-12 nuclear receptor activators, primary screen, cell-based, luminescence, HEK293, lit1-tk-luc reporter; HEK293 hcDAF-12 lit1-tk-luc reporter; 0% DMSO, 100% Δ7-dafachronic acid; activation, % at 6.8 µM; 370,000 compounds, 1.4% hits; AID 652067, 2013;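 active = activation above the mean of all tested compounds plus 3 SD, cut at about 5.5% in these data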;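 also: 100% = response to 3 µM Δ7-dafachronic acid high control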
Active calls of the source: *; x = no result shown. Compounds with a hit are over-represented: about 5.7% of the library has one in this group of screens.

SMILES	ssDAF12 agonist	DAX1 inh-1	AHR activator	hgDAF-12 ag	DAX1 inh-2	hcDAF12 agonist
C1CCCCCC(NCCN2CCNCC2)CCCCC1	0	0	0	0	3	1
O=C(OCc1ccc([N+](=O)[O-])cc1)c1cc(=O)c2ccccc2o1	0	0	3	0	1	1
CCCc1cc(C(=O)Nc2nnc(C)s2)cs1	0	3	7	11*	2	3
COc1ccc(NC(=O)c2ccc(NC(=O)c3ccco3)cc2)c(OC)c1	-1	0	6	-1	-2	-4
Cc1nc(-c2ccc(Cl)cc2)sc1C(=O)O	0	2	7	9	2	2
O=[N+]([O-])c1ccc2nc(C(O)C(O)c3nc4ccc([N+](=O)[O-])cc4[nH]3)[nH]c2c1 (stereo not drawn)	1.0*	0	14	5	2	2
CC(=O)C(Sc1nc(N(C)C)nc(N(C)C)n1)C(=O)Nc1ccccc1 (stereo not drawn)	-1	0	0	0	1	1
CCCCOCCCNC(=O)C[C@@H]1C[C@@]2(C(=O)OC)CC(C)(C)CC=C2N(CCc2ccc(OC)c(OC)c2)C1=O	-2	0	x	-1	x	-1
CCOc1cc(-c2noc(-c3cccnc3)n2)ccc1OC	-1	1	-6	1	4.6*	-1
CN(C)CCN1C(=O)C(=O)/C(=C(/O)c2ccc3c(c2)OCCO3)C1c1ccccn1 (stereo not drawn)	-1	0	0	4	5.2*	1
CN(CC(=O)Nc1ccc(F)c(F)c1F)C(=O)CCCSc1nc2ccccc2[nH]1	-1	-1	4	-1	-1	-1
COc1ccccc1NC(=O)CCN1C(=O)C2C3CCC(C3)C2C1=O (stereo not drawn)	-1	1	13	2	0	-1
CCN(CC)C(=O)c1[nH]cnc1C(=O)Nc1ccc(OC)cc1	-1	0	65*	-1	0	-1
NC(=O)c1cc(N=Nc2c(N)[nH]n(-c3c(Cl)cc(Cl)cc3Cl)c2=O)ccc1Cl	-1	1	2	2	0	-1
O=C(O)c1cccc(NC(=O)c2ccc(Cl)c(S(=O)(=O)N3CCCCCC3)c2)c1	0	2	5	11*	-4	2
Cc1c(Cc2ccccc2)c(=O)oc2c(C)c(OCc3nn[nH]n3)ccc12	-1	0	0	-2	5.3*	-1
COc1ccc(N(C)S(=O)(=O)c2cccc(C(=O)OCC(=O)Nc3cc(C)ccc3OC)c2)cc1	-1	0	x	-2	1	-1
CCOC(=O)c1ccc(N/C=C/C(=O)c2ccc(OC)cc2)cc1	-1	1	1	0	3	-1
O=C(Nc1ccc(Cl)cc1)c1cccs1	-1	0	13	12*	0	0
O=C(c1ccco1)N1CCN(C(=O)c2cc(Cl)nc3ccccc23)CC1	1.2*	0	16	1	0	2
CC(C(=O)Nc1ccccn1)c1ccccc1 (stereo not drawn)	0.9*	0	x	0	0	1
O=[N+]([O-])C(/C=C(/Cl)[N+](=O)[O-])=C(N1CCCCC1)N1CCCCC1	-1	0	2	-2	1	1
COc1cccc(Nc2nc(NCCO)nc(N3CCCC3)n2)c1	-2	-1	48*	-1	-1	0
CN(CC(=O)Nc1ccc(F)cc1)C(=O)c1ccc2ccccc2n1	0	1	x	1	1	6.0*
COc1ccc(C(=O)NCC2CCN(C(=O)C(=O)c3cc4ccccc4o3)CC2)cc1	0	0	x	1	x	0
SMILES	ssDAF12 agonist	DAX1 inh-1	AHR activator	hgDAF-12 ag	DAX1 inh-2	hcDAF12 agonist
COc1cccc(NC(=O)C2(C)CCN2C(=O)CCc2ccc(Cl)cc2Cl)c1 (stereo not drawn)	1.6*	0	x	0	x	-2
CC(=O)c1c(C)[nH]c(C(=O)CSc2nc3ccc(C)cc3[nH]2)c1C	-1	-1	70*	2	-1	-2
C/C(=N\NC(=O)c1ccoc1C)c1cccc2ccccc12	0	1	3	13*	0	3
CCN(CC)CC(O)CN1C(=O)NC(C)(C)C1=O (stereo not drawn)	-1	-1	4	1	4.3*	-2
Cc1noc(C)c1COc1ccc(C(=O)OCC(=O)Nc2ccc3ccccc3c2)cc1	-1	0	2	0	3	1
Cn1c(/C=C/c2ccccc2)nc2ccccc2c1=O	0	0	24	6	1	5
COCc1cc(C)nc2sc(C(=O)OC(C)C)c(N)c12	-1	0	72*	-2	0	0
CN1CCc2nc(SCC(=O)Nc3ccc(F)cc3)c(C#N)cc2C1	x	x	67*	x	x	x
CC(Sc1nncn1C)C(=O)Nc1ccc(S(N)(=O)=O)cc1 (stereo not drawn)	-1	0	4	-1	2	0
Cc1ccc(N=Nc2ccc3ccccc3c2O)cc1	-1	0	53*	-2	4	5
Cc1ccc(Cl)cc1NC(=S)N/N=C/c1cccc2ccccc12	-1	-2	55*	3	-3	-1
O=C(NC(=S)Nc1ccc(Cl)cn1)c1cc([N+](=O)[O-])ccc1N1CCOCC1	-1	0	-5	1	1	0
O=C(O)c1ccccc1-c1nc2ccccc2[nH]1	0	1	4	3	-1	0
COc1ccccc1CNC(=O)C1CCC(CNc2c(N3CCC(C)CC3)c(=O)c2=O)CC1 (stereo not drawn)	-1	0	0	-2	3	0
Cc1cc(C)c2c(n1)sc1c(=O)n(Cc3ccc(F)cc3)cnc12	0	0	-1	-1	4.5*	0
COc1ccc(CN=C2NN=C(c3cccc(OC)c3)CS2)cc1	-1	0	5	1	1	-1
O=C(O)Cn1c(=S)sc2ccccc21	1.0*	1	13	2	1	2
COCCCn1c(=O)/c(=C/c2ccccc2OC(F)F)s/c1=C(\C#N)C(=O)NCCOC	-2	-1	x	2	0	0
CNC[C@H]1Oc2ccc(NC(=O)Nc3ccccc3)cc2CC(=O)N([C@H](C)CO)C[C@H]1C	-1	0	1	1	0	0
Oc1ccccc1C=NN=C1c2ccccc2-c2ccccc21	2.1*	-1	x	3	1	3
Cc1ccc(CNC(=O)CCc2ccc(S(=O)(=O)NC3CCCCC3)cc2)cc1	-2	0	-1	-3	0	5.8*
